From PubChem
AI-2 QS mod = Vibrio harveyi AI-2 quorum sensing modulators, primary screen, JMH597 strain, luminescence/OD600 ratio. Vibrio harveyi JMH597 AI-2 luminescence/OD600 ratio, 9 h; active compounds read low; strain lacks LuxN and CqsS sensors; 0 = neutral-control median. activity change, % at 7.5 µM. 0.4% of 300,000 active. AID 2094, 2009; in the data active = activity change below about -75%, passing the limit was not always enough;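 also: luminescence divided by OD600 gain over 9 h not by final OD600 alone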
GRIN3A LBD mod = binders of NR3A ligand-binding domain, primary screen, biophysical, differential scanning fluorimetry, uHTS; Glutamate receptor ionotropic, NMDA 3A (GRIN3A) ligand-binding domain; NR3A LBD differential scanning fluorimetry, Tm shift; 0% = protein alone, 100% = glycine-bound protein; Tm shift relative to glycine control, % at 25 µM; 2.5% of 340,000 active; AID 1259313, 2017;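 active = melting temperature shift of at least 10% of the positive control shift, at one fixed dose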
AHR activator = AHR activators, primary screen, cell-based, luminescence, luciferase reporter, human | Aryl hydrocarbon receptor (Homo sapiens), P35869 | AHR-responsive luciferase reporter cells | activation, % at 5 µM | 2.5% of 320,000 active; in the data active = activation above about 47%;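 also: 0% = vehicle wells and 100% = reference agonist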
Target sequence (P35869 whole entry, looked up): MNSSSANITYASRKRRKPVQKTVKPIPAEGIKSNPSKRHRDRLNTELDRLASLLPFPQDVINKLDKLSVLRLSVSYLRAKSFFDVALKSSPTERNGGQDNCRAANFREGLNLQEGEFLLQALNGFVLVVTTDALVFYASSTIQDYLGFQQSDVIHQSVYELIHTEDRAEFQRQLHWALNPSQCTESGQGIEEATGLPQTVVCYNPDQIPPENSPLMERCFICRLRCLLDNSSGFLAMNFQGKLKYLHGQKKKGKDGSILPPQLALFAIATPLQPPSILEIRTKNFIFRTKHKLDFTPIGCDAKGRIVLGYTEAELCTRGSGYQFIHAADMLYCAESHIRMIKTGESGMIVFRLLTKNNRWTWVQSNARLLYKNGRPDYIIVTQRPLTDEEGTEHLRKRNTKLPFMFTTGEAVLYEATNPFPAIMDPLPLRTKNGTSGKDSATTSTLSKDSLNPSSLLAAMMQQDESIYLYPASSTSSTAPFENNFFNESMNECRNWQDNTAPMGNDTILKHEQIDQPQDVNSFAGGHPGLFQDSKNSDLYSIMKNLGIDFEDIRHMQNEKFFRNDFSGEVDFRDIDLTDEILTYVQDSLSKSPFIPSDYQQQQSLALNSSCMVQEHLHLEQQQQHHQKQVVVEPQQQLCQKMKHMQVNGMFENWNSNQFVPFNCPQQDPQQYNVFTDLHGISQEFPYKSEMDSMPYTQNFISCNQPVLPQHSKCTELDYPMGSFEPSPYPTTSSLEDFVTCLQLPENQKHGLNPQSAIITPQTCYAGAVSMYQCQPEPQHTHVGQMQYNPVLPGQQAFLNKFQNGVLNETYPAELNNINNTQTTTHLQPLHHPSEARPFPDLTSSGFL
Cardio protect = cardioprotection against H2O2-induced cell death, primary screen, uHTS, H9c2 cells, ATPLite luminescence; H9c2 cardiomyocytes, H2O2 injury protection, 2 h; protection from H2O2 cell death, % at 20 µM; 0.63% of 360,000 active;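 active = compounds giving at least 50% protection of heart cells from peroxide-induced death in the single-dose screen, raw or plate-pattern-corrected value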;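 also: 0% = DMSO wells with peroxide and 100% = DMSO wells without peroxide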
Mot1-301 SUMO = yeast Mot1-301 growth rescue at high temperature, primary screen, SUMOylation pathway inhibitor project, S. cerevisiae, ATP luminescence, 38.5C; S. cerevisiae Mot1-301 growth rescue; percent above DMSO median, 100 means doubled; growth rescue, % at 18.8 µM; 1% of 320,000 active; AID 2716, 2010;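 active = every valid replicate shows activation above 250% relative to neutral control wells; inactive = the rest, any valid replicate at or below 250%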;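 also: OY570 slx delta 5 strain wells were the positive control but not used for scaling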
NTR1 agonist = agonists of human NTR1, primary screen, imaging, U2OS cells, beta-arrestin-GFP, high content. Neurotensin receptor type 1 (Homo sapiens), P30989. NTR1-U2OS beta-arrestin-GFP spot imaging, agonist mode. activation, % at 20 µM. 0.17% of 330,000 active;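 active = activation at or above 40% of the spot to cytoplasm intensity ratio, with at least 20 cells analyzed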;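 also: 0% = DMSO without peptide and 100% = 100 nM NTR1 peptide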
* hit, by the source's call. Most compounds without a hit are left out; they make up all but 6.2% or so of the library.

`CCOCc1c(C(=O)OCC(=O)NCc2ccc(F)cc2)oc2ccccc12` gave GRIN3A LBD mod 1, AHR activator 3, Cardio protect 14 and NTR1 agonist -2.
For COC(=O)[C@]1(C)N[C@H](CN(C)S(=O)(=O)c2ccccc2)[C@@H]2C(=O)N(Cc3ccccc3)C(=O)[C@@H]21 the results were GRIN3A LBD mod 7, AHR activator 1, Cardio protect -2, Mot1-301 SUMO -5 and NTR1 agonist -1.
`COc1cc(/C=C/C(=O)OC(C)C(=O)NC2CCCCC2C)cc(Cl)c1OC` (stereo not given) gave AI-2 QS mod 18, GRIN3A LBD mod -1, AHR activator 1, Cardio protect -2, Mot1-301 SUMO -18 and NTR1 agonist -1.
For CC1=Nc2ccc(C)cc2/C1=C/c1c(N)n2oc(C)cc2nc1=O the results were AI-2 QS mod 16, GRIN3A LBD mod -5, AHR activator 6, Cardio protect -4, Mot1-301 SUMO -6 and NTR1 agonist 27.
Screening O=C(O)c1ccccc1N/N=C/c1cc(Br)cc(Br)c1O returned AI-2 QS mod 22, GRIN3A LBD mod 2, AHR activator 49*, Cardio protect -6, Mot1-301 SUMO 26 and NTR1 agonist 1.
Screening CCC1CCCCN1C(=O)c1ccc([N+](=O)[O-])o1 (stereo not given) returned AI-2 QS mod 13, GRIN3A LBD mod 2, AHR activator 0, Cardio protect 4, Mot1-301 SUMO -21 and NTR1 agonist -1.
Screening Cc1[nH]n(-c2ccc(Cl)cc2)c(=O)c1C=Nc1ccc(S(=O)(=O)N2CCOCC2)cc1 returned AI-2 QS mod 6, GRIN3A LBD mod 32*, AHR activator 1, Cardio protect -8, Mot1-301 SUMO -26 and NTR1 agonist 3.
Screening CCCCOc1ccc(C(=O)Nc2cc(C)c(OCC(=O)N3CCOCC3)c(C)c2)cc1 returned AI-2 QS mod 20, GRIN3A LBD mod -2, AHR activator -1, Cardio protect -11, Mot1-301 SUMO 9 and NTR1 agonist 8.
For OC[C@@H]1CN(Cc2ccco2)C[C@H](n2cnc3c(Nc4ccccc4)ncnc32)O1 the results were Cardio protect -2.
`Cn1c(NC(=O)/C=C/c2ccccc2)cc(=O)n(C)c1=O` gave AI-2 QS mod 24, GRIN3A LBD mod -2, AHR activator 78*, Cardio protect 14, Mot1-301 SUMO 4 and NTR1 agonist 1.
Screening O=C(NNC(=S)Nc1ccc(F)cc1)c1ccccc1OC(F)F returned AI-2 QS mod -5, GRIN3A LBD mod -4, AHR activator 92*, Cardio protect 4, Mot1-301 SUMO -25 and NTR1 agonist -1.
Nn1c(SCc2ccc(Br)cc2)nnc1-c1ccccn1 was read as AI-2 QS mod -54, GRIN3A LBD mod 0, AHR activator 22, Cardio protect -11, Mot1-301 SUMO -2 and NTR1 agonist 1.
`COc1ccc(/C=C/c2ccc3ccccc3[n+]2C)cc1OC` gave AI-2 QS mod 9, GRIN3A LBD mod 2, AHR activator 19, Cardio protect -7, Mot1-301 SUMO -6 and NTR1 agonist 3.
Screening CCn1c(=NC(=O)c2ccc(S(=O)(=O)N(C)C)cc2)sc2cccc(OC)c21 returned AI-2 QS mod 19, GRIN3A LBD mod 10*, AHR activator 7, Cardio protect -2, Mot1-301 SUMO -16 and NTR1 agonist 0.
Screening S=C(Nc1ccc(Cl)c(Cl)c1)N1CCN(c2ccccn2)CC1 returned AI-2 QS mod 2, GRIN3A LBD mod 11*, AHR activator 19, Cardio protect 2, Mot1-301 SUMO -16 and NTR1 agonist 0.
For Cc1[nH]n(-c2ccccc2)c(=O)c1C=Nc1ccc(S(=O)(=O)Nc2nccs2)cc1 the results were AI-2 QS mod -63, GRIN3A LBD mod -3, AHR activator 8, Cardio protect -2, Mot1-301 SUMO 142 and NTR1 agonist 2.
Screening COc1ccc(C(=O)CC(=O)C(=O)Nc2cc(C)ccc2C)cc1 returned AI-2 QS mod 6, GRIN3A LBD mod 1, AHR activator 32, Cardio protect 10, Mot1-301 SUMO -25 and NTR1 agonist 0.
